# In all, about 1,400 compounds went through this assay and about 350 (25%) were called active. Inconclusive results (about 2%) are left out. The rule behind the calls is not given here. A selection follows. Results with a measured potency or affinity are listed apart.
# Test: C. difficile growth inhibition, confirmation, 4-point retest (AID 1224921);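 note: plate controls were DMSO wells for no effect and levofloxacin 16 µg/mL wells for full effect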
# Conditions: Clostridioides difficile clinical isolate growth, OD600, 24 h, stronger effect = lower value; at 30 µM unless noted
row,SMILES,max activity
1,COCC(=O)Nc1ccc2c(c1)OC[C@H](C)N(Cc1cncnc1)C[C@@H](C)[C@@H](OC)CN(C)C2=O,-11.6% (inactive)
2,O=C(Nc1cc(F)ccc1F)N[C@H]1CC[C@@H](CC(=O)N2CCc3ccccc3C2)O[C@H]1CO,-5.46% [at 0.5 µM] (inactive)
3,O=C(C[C@H]1C=C[C@@H](NC(=O)c2ccccn2)[C@H](CO)O1)NCc1cc(F)cc(F)c1,7.65% (inactive)
4,CO[C@H]1CN(C)C(=O)c2cc(NC(=O)c3ccccc3)ccc2OC[C@H](C)N(CC2CC2)C[C@H]1C,-5.21% [at 8 µM] (inactive)
5,O=C(Nc1cc(F)ccc1F)N[C@@H]1CC[C@H](CC(=O)N2CCc3ccccc3C2)O[C@@H]1CO,29.6% (inactive)
6,CCCC#Cc1ccc2c(c1)O[C@H](CN(C)Cc1cccnc1)[C@@H](C)CN([C@H](C)CO)S2(=O)=O,41% (inactive)
7,CO[C@H]1CN(C)C(=O)c2cc(NC(C)=O)ccc2OC[C@H](C)N(Cc2nccs2)C[C@H]1C,16% (inactive)
8,O=C1O[C@@H](c2ccccc2)[C@@H](c2ccccc2)N2[C@@H](c3ccc(O)cc3)[C@]3(C(=O)Nc4ccc(C#CC5=CCCCC5)cc43)[C@@H](C(=O)O)[C@H]12,28.7% [at 8 µM] (inactive)
9,CCCNC(=O)N[C@@H]1C=C[C@@H](CC(=O)N2CCN(C)CC2)O[C@H]1CO,-11.4% (inactive)
10,Cc1noc(C)c1NC(=O)N[C@H]1CC[C@H](CC(=O)Nc2ccc(-c3ccccc3)cc2)O[C@H]1CO,16% (inactive)
11,CCCC(=O)Nc1ccc2c(c1)C(=O)N(C)[C@H]1CC[C@@H](CC(=O)OC)O[C@@H]1CO2,-11% [at 0.5 µM] (inactive)
12,Cc1ccc(-c2ccc3c(c2)O[C@@H](CN(C)Cc2cccnc2)[C@H](C)CN([C@H](C)CO)S3(=O)=O)cc1,16.8% (inactive)
13,NC(=O)[C@H]1[C@@H]2C(=O)O[C@@H](c3ccccc3)[C@@H](c3ccccc3)N2[C@@H](c2ccc(O)cc2)[C@]12C(=O)Nc1ccc(C#CC3(O)CCCCCC3)cc12,32.1% (inactive)
14,C[C@H]1CN([C@@H](C)CO)S(=O)(=O)c2ccc(C#CC3(O)CCCC3)cc2O[C@H]1CN(C)C(=O)Nc1ccc(F)cc1,15.4% [at 8 µM] (inactive)
15,C[C@H](CO)N1C[C@H](C)[C@@H](CN(C)Cc2ccc(Cl)c(Cl)c2)Oc2ccc(NS(=O)(=O)c3ccccc3)cc2CC1=O,28.2% (inactive)
16,CO[C@@H]1CN(C)C(=O)c2cc(NC(=O)c3ccc(Oc4ccccc4)cc3)ccc2OC[C@H](C)NC[C@H]1C,-11.3% [at 0.5 µM] (inactive)
17,CC(C)CC#Cc1ccc2c(c1)O[C@@H](CN(C)Cc1ccncc1)[C@@H](C)CN([C@H](C)CO)S2(=O)=O,7.2% [at 0.5 µM] (inactive)
18,O=C(C[C@@H]1CC[C@@H](NC(=O)CCN2CCCCC2)[C@@H](CO)O1)Nc1nccs1,-8.84% [at 1.95 µM] (inactive)
19,CCS(=O)(=O)Nc1ccc2c(c1)C(=O)N(C)C[C@H](OC)[C@@H](C)CN(C(C)=O)[C@H](C)CO2,8.06% (inactive)

row,SMILES,max activity
1,CO[C@@H]1CN(C)C(=O)c2cc(NC(=O)c3ccc(-c4ccccc4)cc3)ccc2OC[C@H](C)NC[C@H]1C,10.1% [at 1.95 µM] (inactive)
2,CCc1cnc(N2[C@H](CO)[C@@H](c3ccc(C4=CCCCC4)cc3)[C@@H]2C#N)s1,36.5% [at 0.5 µM] (inactive)
3,C[C@H]1CN([C@@H](C)CO)S(=O)(=O)c2ccc(/C=C/c3ccccc3)cc2O[C@H]1CN(C)C(=O)NC1CCCCC1,52.4% (inactive)
4,COCC(=O)Nc1ccc2c(c1)OC[C@@H](C)N(Cc1ccccc1OC)C[C@@H](C)[C@H](OC)CN(C)C2=O,-8.61% [at 7.5 µM] (inactive)
5,CC(C)COC(=O)N(C)C[C@@H]1OCc2ccccc2-c2c(n(C)c3ccccc23)C(=O)N([C@@H](C)CO)C[C@@H]1C,-18.1% [at 8 µM] (inactive)
6,CCC(=O)Nc1ccc2c(c1)C(=O)N(C)C[C@@H](OC)[C@@H](C)CN(Cc1cncnc1)[C@@H](C)CO2,-7.99% [at 0.5 µM] (inactive)
7,C[C@@H]1CN([C@@H](C)CO)C(=O)Cc2cc(NS(C)(=O)=O)ccc2O[C@@H]1CN(C)Cc1ccc(Oc2ccccc2)cc1,36.1% [at 35 µM] (inactive)
8,C[C@H](CO)N1C[C@H](C)[C@@H](CN(C)Cc2ccncc2)Oc2cc(-c3ccccc3)ccc2S1(=O)=O,23.5% (inactive)
9,C[C@@H]1CCCCO[C@H](CN(C)CC2CCCCC2)[C@H](C)CN([C@@H](C)CO)C(=O)c2cc(NC(=O)Nc3ccccc3)ccc2O1,9.95% (inactive)
10,C[C@@H]1CCCCO[C@H](CN(C)CC2CCCCC2)[C@H](C)CN([C@@H](C)CO)C(=O)c2cc(NC(=O)Nc3ccc(F)cc3)ccc2O1,11.6% (inactive)
11,CO[C@H]1O[C@H](CO)[C@@H](OC(=O)Nc2ccccc2)[C@H](OC(=O)Nc2ccc3c(c2)OCO3)[C@H]1OC(=O)Nc1ccc2c(c1)OCO2,-7.27% [at 1.95 µM] (inactive)
12,Cc1ccccc1S(=O)(=O)NCC[C@H]1CC[C@H](NC(=O)Nc2cccc(Cl)c2)[C@@H](CO)O1,13.2% (inactive)
13,CO[C@@H]1CN(C)C(=O)c2cc(NC(C)=O)ccc2OC[C@H](C)N(Cc2nccs2)C[C@@H]1C,24.6% (inactive)
14,CC(C)NC(=O)N1[C@H](C#N)[C@@H](c2ccc(-c3ccc(F)cc3)cc2)[C@@H]1CO,21.4% [at 8 µM] (inactive)
15,CC(C)C#Cc1ccc([C@@H]2[C@@H](CO)N(C(=O)c3cccc(F)c3)[C@H]2C#N)cc1,15.2% (inactive)
16,N#C[C@H]1[C@@H](c2ccc(-c3ccc(F)cc3)cc2)[C@H](CO)N1C(=O)Cc1ccccc1,29.3% [at 8 µM] (inactive)
17,N#C[C@@H]1[C@@H](c2ccc(C#Cc3ccc(F)cc3)cc2)[C@H](CO)N1C(=O)C1CCC1,35.7% (inactive)
18,CO[C@H]1O[C@H](CO)[C@@H](OC(=O)c2ccc(Br)cc2)[C@H](OC(=O)c2cc3ccccc3[nH]2)[C@H]1OC(=O)c1cc2ccccc2[nH]1,39.8% (inactive)
19,CC(C)CC#Cc1ccc2c(c1)O[C@H](CN(C)Cc1ccncc1)[C@H](C)CN([C@@H](C)CO)S2(=O)=O,25.7% (inactive)

row,SMILES,max activity
1,C[C@@H]1CN([C@@H](C)CO)S(=O)(=O)c2ccc(C#CC3(O)CCCC3)cc2O[C@@H]1CN(C)C(=O)Nc1cccc(F)c1,40.2% (inactive)
2,CO[C@H]1CN(C)C(=O)c2cc(NS(=O)(=O)c3cn(C)cn3)ccc2OC[C@H](C)N(C)C[C@@H]1C,-7.09% [at 0.5 µM] (inactive)
3,COc1cccc(NC(=O)N[C@@H]2C=C[C@H](CC(=O)NCc3ccncn3)O[C@H]2CO)c1,11.5% (inactive)
4,CC(C)NC(=O)N(C)C[C@H]1Oc2cc(C#Cc3cccc(F)c3)ccc2S(=O)(=O)N([C@H](C)CO)C[C@H]1C,32.6% (inactive)
5,C[C@H](CO)N1C[C@H](C)[C@@H](CN(C)Cc2ccc(Cl)c(Cl)c2)Oc2ccc(NS(=O)(=O)c3cccs3)cc2CC1=O,37.8% [at 8 µM] (inactive)
6,CO[C@@H]1CN(C)C(=O)c2ccc(NC(=O)NC(C)C)cc2OC[C@@H](C)N(C(=O)NC(C)C)C[C@H]1C,-11.6% [at 2.1 µM] (inactive)
7,CCCC(=O)Nc1ccc2c(c1)OC[C@H](C)N(CCc1ccccc1)C[C@@H](C)[C@H](OC)CN(C)C2=O,25.9% (inactive)
8,O=C(Nc1ccc(Cl)cc1)N[C@@H]1CC[C@@H](CCn2cc(C3(O)CCCC3)nn2)O[C@@H]1CO,29.6% (inactive)
9,C[C@@H]1CN([C@@H](C)CO)C(=O)c2ccccc2-c2ccccc2CO[C@H]1CN(C)CC1CC1,9.59% (inactive)
10,CO[C@@H]1CN(C)C(=O)c2ccc(NC(=O)Nc3cccc(F)c3)cc2OC[C@@H](C)N(C(=O)C2CC2)C[C@H]1C,-12.2% [at 8 µM] (inactive)
11,C[C@@H]1CN([C@@H](C)CO)C(=O)c2cc(NC(=O)NC3CCCCC3)ccc2O[C@@H](C)CCCCO[C@@H]1CN(C)Cc1ccc(C(F)(F)F)cc1,24.6% (inactive)
12,CC(C)CC#Cc1ccc2c(c1)O[C@H](CN(C)Cc1ccccn1)[C@@H](C)CN([C@@H](C)CO)S2(=O)=O,27.1% (inactive)
13,CC(C)C#Cc1ccc2c(c1)O[C@H](CN(C)Cc1cccnc1)[C@@H](C)CN([C@H](C)CO)S2(=O)=O,44.6% (inactive)
14,CCCC(=O)Nc1ccc2c(c1)C(=O)N(C)C[C@@H](OC)[C@@H](C)CN(C)[C@@H](C)CO2,-13% [at 8 µM] (inactive)
15,C[C@@H]1CN([C@H](C)CO)C(=O)c2cccc(NC(=O)Nc3ccc(F)cc3)c2O[C@H]1CN(C)S(=O)(=O)c1ccc(F)cc1,-11.6% [at 7.5 µM] (inactive)
16,C[C@@H]1CN([C@@H](C)CO)C(=O)c2cccc(NC(=O)Nc3ccc(C(F)(F)F)cc3)c2O[C@H]1CN(C)Cc1ccc2c(c1)OCO2,34.4% [at 8 µM] (inactive)
17,C[C@H]1CN([C@@H](C)CO)C(=O)c2cccc(NC(=O)Nc3ccc(C(F)(F)F)cc3)c2O[C@@H]1CN(C)Cc1ccc2c(c1)OCO2,42% (inactive)
18,Cc1ccc(S(=O)(=O)N(C)C[C@@H]2Oc3c(NC(=O)Nc4ccc(F)cc4)cccc3C(=O)N([C@H](C)CO)C[C@H]2C)cc1,-10.7% [at 1.95 µM] (inactive)
19,C[C@@H]1CN([C@@H](C)CO)C(=O)c2cc(Br)cnc2O[C@H]1CN(C)C(=O)c1ccccc1,9.74% (inactive)

# Reference: PubChem BioAssay AID1224921 (Broad Institute, 2016)
